The structures appear in SMILES notation. The panel holds about 83,000 compounds, 20% with a hit somewhere; the sample as a whole holds those more often.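 Negative percent growth values reflect cell death: -40 means 40% of the cells present at the start died, and -100 means all died.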 A number with no mark means an inactive call. Activity calls are given as the source filed them. How the source made its calls: active means growth percent below 10; inactive means the rest.

Drawing on PubChem BioAssay (NCI), this text covers growth for 27 molecules.

The assay has as its system MDA-MB-468 breast. As to the kind of experiment: NCI-60 one-dose screen, 48 h (100 = growth as untreated, 0 = no growth, -100 = all killed). The settings on record: 10 µM unless noted.
Consider `COc1cc2cc(Oc3ccc(NC(=O)Nc4ccc(Cl)c(Cl)c4)cc3)c(C)nc2cc1OC`, for which the growth was -16.7% (active).
As for `CCOC(=O)c1c(Nc2ccccc2)nn2c(N)c(C#N)c(-c3ccc(OC)cc3)nc12`, the figure is 73.1%; as for `CCOC(=O)CC[C@H](NC(=O)c1ccc(NC)c2ccccc12)C(=O)OCC`, 95.1%; as for `O=c1c(N=Nc2nccs2)c(-c2ccccc2)[nH]n1-c1nc(-c2ccccc2)cs1`, 29%.
In the case of `C[C@]12CC[C@@H]3c4ccc(OCC(=O)O)cc4CC[C@H]3[C@@H]1CCC2=O`, the growth was 113%.
As for `COc1ccc(/C=C/c2nc(Nc3ccc(S(=O)(=O)NC(C)=O)cc3)c3ccccc3n2)cc1`, the figure is 53.2%; as for `Oc1[nH]c2ccc(Cl)cc2c1/C=c1/ccc2c(c1)N=C(c1ccc(F)cc1)N=2`, 9.65% (active); as for `O=C(O)CNS(=O)(=O)c1ccc(Oc2ccc(S(=O)(=O)NCC(=O)O)cc2)cc1`, 107%.
On to `CC(C)C(=O)Nc1nc2c(s1)CCCc1ccn(S(=O)(=O)c3ccccc3)c1-2`, for which the growth is 95.3%.
The figure for `CCOC(=O)c1nn(C2CCCCO2)c2ccc(NC(=O)Cn3nnc4ccccc43)cc12` (configuration not stated) is 105%; for `O=C(OCc1ccc2cccc(O)c2n1)N1CCN(C(=O)c2cc3cc(F)ccc3[nH]2)CC1` it is -59.2% (active); for `c1ccc(-c2cn3ccnc3c(-c3ccc4c(c3)ncn4C3CCCCC3)n2)cc1` it is 112%.
`N#Cc1ccc(C(=O)CSc2nc(Nc3ccc(S(N)(=O)=O)cc3)c3ccccc3n2)cc1`: the growth was 105%.
Consider `COc1ccc2c(c1)C(C)Cc1c(Cl)nc(C)nc1N2C` (configuration not stated), for which the growth was 25.8%.
Regarding `O=C(/C=C/c1cccs1)c1ccc(Cl)nc1`, the growth is 103%.
Turning to `O=C(Nc1nc(-c2ccccc2)cs1)c1cc(O)c(O)c(O)c1`, the growth is 46.3%.
On to `COc1ccc2c(c1)c(/C(O)=C1\COC(=O)C1=O)cn2Cc1ccc(F)cc1`, for which the growth is 100%.
Regarding `COc1ccc(Cn2cc3c(c2-c2ccccc2)CCc2cnoc2-3)cc1N`, the growth is 10.4%.
As for `NC(=O)CN1C(=O)c2ccccc2C1=O`, the growth is 107%.
With `CC1=C(C)C(=O)C(Nc2ccc(C)cc2)=C(Br)C1=O`, the growth was -4.77% (active).
Regarding `COc1ccc(-c2nc(SCC(C)C)nc(N/N=C\c3ccc(F)cc3)c2C#N)cc1`, the growth is 102%.
Turning to `Cn1c(C(N)=O)cc2c1-c1nc(Nc3ccccc3)ncc1CCC2`, the growth was 53.4%.
As for `CCOc1cccc2c(NC(C)CCCN(CC)CC)c(C)cnc12` (configuration not stated), the growth is 92.9%.
For the molecule `Cc1nc(Nc2ccccn2)sc1C(=O)/C=C/c1ccc(Br)cc1`, the growth is 27.3%.
For the molecule `CNC(=O)CN1CCC(Oc2cc3c(Nc4cccc(Cl)c4F)ncnc3cc2OC)CC1`, the growth was -22.9% (active).
Turning to `COc1ccc(/C=C(\C#N)c2ccccc2)cc1`, the growth was 91.2%.
For `C=CCOc1cccc(/C=C/C(=O)c2sc(Nc3cccnc3)nc2C)c1`, the growth is 47.5%.
